The record followed here is PubChem BioAssay (NCATS).

Structures are written as SMILES. Results filed as inconclusive are left out. Values without a mark were called inactive. The source made the active and inactive calls. The call rests on the fitted dose curve; in most records, active means well fitted curve in the direction sought with a large enough effect; inconclusive means small, poorly fitted or top-dose-only effect, or another doubt; inactive means no such curve, though single readings can be large; an effect the other way counts as inactive or inconclusive.

Experiment [1] can be described thus: Drug repurposing screens with cells derived from glioblastoma tumor samples (AID 1345199). Further: nearly all actives have a fitted effect of over 40% in size. On activity, negative = cell killing: on the % scale 0 is the no-effect control and ±100 the full control effect. The conditions noted are these: GBM patient neurospheres viability, ATP luminescence, 48 h. A digest of the protocol:
(§1)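 Four patient lines of CD133+ GBM neurospheres were screened at several concentrations; hits were retested in those lines plus three slower-growing GBM lines, using 48-hour treatment and ATP-based viability.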

The subject of another experiment is astro (control astrocytes). Described as above. The note with it: viability, ATP luminescence, 48 h; series mostly up to 45.9 µM. The method in brief: as §1
A short description of experiment [2]: qHTS assay to identify inhibitors of the type 1 interferon - major histocompatibility complex class I in skeletal muscle: Counter screen cell viability and HiBit confirmation (AID 1347412). Further: nearly all actives have a fitted effect of over 60% in size. The conditions noted are these: iHSKM muscle cells + IFN-b, HiBiT or CellTiter-Glo, 24 h. A digest of the protocol: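 CRISPR HLA-B*08:01-HiBit immortalized human myoblasts (C25cl48) stimulated with 4 ng/ml IFN-beta and compounds (12-point 1:3, top 46 uM final) for 24 h at 37 C. Duplicate plates read by HiBit lytic luminescence or CellTiter Glo ATP.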
(qHTS replaces the single test concentration by a dilution series.)

The mark [3] stands for this setting: at 45.9 µM (top of the series), tumour line B.
Setting [4] is: at 45.9 µM (top of the series), tumour line D.
Setting [5] is: at 46.1 µM (top of the series), tumour line C.
Potency means the concentration at half of the fitted maximal effect.

Take `CCC(c1ccccc1)c1noc(CCN(CC)CC)n1` (centres undefined): the activity, negative = cell killing was -14.3% in experiment [1] (setting [3]), -10.2% in experiment [1] (setting [4]) and -2.54% in experiment [1] (setting [5]). The Potency result with astro is “inactive”.
Take `Cc1cccc(C)c1N(CCCc1cccnc1)C(=O)C(C)N` (centres undefined): the activity, negative = cell killing in experiment [1] (setting [3]) was -3.85%; in experiment [1] (setting [4]), -15.3%. The Potency in experiment [1] (tumour line A) was 11.2 µM (active). In addition, the Potency entry in the experiment on astro is “inactive”.
As to `O=C(CCCN1CCC(n2c(=S)[nH]c3ccccc32)CC1)c1ccc(F)cc1`, the activity, negative = cell killing in experiment [1] (setting [3]) is -28.9%. The Potency was 8.91 µM (active) in experiment [1] (tumour line A) and 11.2 µM (active) in experiment [1] (tumour line D). The Potency entry in the experiment on astro was “inactive”.
On to `CCCCc1cc2c(=O)c(C(=O)OC)c[nH]c2cc1OCc1ccccc1`, for which the activity, negative = cell killing in experiment [1] (setting [3]) is -16.1%; in experiment [1] (setting [4]) it was -19.6%; in experiment [1] (setting [5]), -7.65%. The Potency result in the experiment on astro was “inactive”.
For `c1cnc2cc3c(cc2n1)[C@@H]1CNC[C@H]3C1`, the figures for the activity, negative = cell killing in experiment [1] (setting [3]), in experiment [1] (setting [4]) and in experiment [1] (setting [5]) were 5.48%, -17.8% and -0.703%, respectively. Further, the Potency result with astro is “inactive”.
The matching figures for `O=S(O)CO`: 4.97%, -2.6%, -1.44% and “inactive”.
`O=P(O)(O)OC(Cn1cncn1)(Cn1cncn1)c1ccc(F)cc1F`: the activity, negative = cell killing in experiment [1] (setting [3]) was -3.57%; in experiment [1] (setting [4]), -9.38%; in experiment [1] (setting [5]) it was 14%. Further, the Potency result in the experiment with astro is “inactive”.
Regarding `C[N+](C)(CCCCCC[N+](C)(C)C1c2ccccc2-c2ccccc21)C1c2ccccc2-c2ccccc21`, the Potency entry with astro was “inactive”.
As to `COc1cccc(OCCCN)c1-c1cc(Nc2cnc(C#N)cn2)n[nH]1`, the Potency is 15.7 µM (active) in experiment [2] (HiBiT) and 17.6 µM (active) in experiment [2] (Viability).
Turning to `C=CS(=O)(=O)O`, the activity, negative = cell killing in experiment [1] (setting [3]) is -2.55%; in experiment [1] (setting [4]), -4.12%; in experiment [1] (setting [5]), -10.9%. Also, in the experiment with astro, the Potency entry is “inactive”.
In the case of `CCC(C)C(C(=O)OCC[N+](C)(CC)CC)c1ccccc1` (centres undefined), the activity, negative = cell killing is -18.7% in experiment [1] (setting [3]) and -27.8% in experiment [1] (setting [4]). Besides, the Potency in experiment [1] (tumour line A) is 11.2 µM (active). In the experiment on astro, the Potency result is “inactive”.
